The supplement of paper PMC7801607

Columns and labels:
CHO = assay: % viability of CHO cells (MTT); higher = less toxic; conditions: 48 h
Method in brief: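 For 48 h, attached CHO cells (10^6 cells/well, 200 µL, seeded the night before) were kept in fresh medium carrying compound at 2 or 20 µM. A colorimetric tetrazolium (MTT) assay then gave survival as percent viability versus untreated cells.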

HepG2-A16-CD81 = assay: % inhibition of HepG2 viability (CellTiter-Glo); higher = more toxic; conditions: 5 µM
[1] = test system: Plasmodium falciparum NF54 stage IV/V gametocytes; assay: % inhibition of gametocyte viability (PrestoBlue); higher = more inhibition; conditions: 48 h
Method in brief: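 Stage IV/V NF54 gametocytes at 2% gametocytaemia and 5% haematocrit (100 µL/well) were treated with compound at 1 or 5 µM and incubated for 48 h at 37 °C under stationary, hypoxic conditions. PrestoBlue (10 µL) was then added for 2 h, and fluorescence at 612 nm was read on 70 µL of transferred supernatant. Percent inhibition of gametocyte viability was normalised to vehicle and kill controls within one run.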

[2] = test system: Plasmodium falciparum NF54 asexual blood stage; assay: % inhibition of asexual blood stage proliferation (pLDH); higher = more inhibition; conditions: 72 h
Method in brief: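 Plasmodium falciparum NF54 ring-stage cultures (1% haematocrit, 2% parasitaemia) were incubated with compound at 2 or 20 µM for 72 h at 37 °C under 4% CO2, 3% O2 and 93% N2. Survival was read at 620 nm with the parasite lactate dehydrogenase assay. Results were reported as percent inhibition of asexual proliferation relative to controls.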

[3] = test system: Plasmodium falciparum NF54 stage IV/V gametocytes; assay: % inhibition of gametocyte viability (ATP bioluminescence); higher = more inhibition; conditions: 24 h
Method in brief: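 Stage IV/V NF54 gametocytes from density gradients (30,000 per well, 96-well plates) were incubated with compound at 1 or 5 µM for 24 h at 37 °C. A single run supplied percent inhibition of gametocyte viability, based on ATP measured with Promega BacTiter Glo and normalised to control wells.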

[4] = test system: Plasmodium falciparum NF54 stage IV/V gametocytes; assay: % inhibition of gametocyte viability (luciferase reporter); higher = more inhibition; conditions: 48 h
Method in brief: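 Luminescence from 30 µL lysate combined with 30 µL Promega luciferin substrate was recorded on a GloMax-Multi+ reader using 10 s integration. The lysate came from stage IV/V NF54-Pfs16-GFP-Luc gametocytes (2% gametocytaemia, 2% haematocrit) held with compound at 1 or 5 µM for 48 h at 37 °C under stationary, hypoxic conditions. Percent inhibition was normalised against controls run once.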

[5] = test system: Plasmodium berghei ANKA liver stage in HepG2-A16-CD81; assay: % inhibition of liver stage parasite viability (luciferase); higher = more inhibition; conditions: 5 µM; 48 h
Protocol: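 Single-concentration screen of the MMV Pandemic Response Box. P. falciparum NF54 asexual blood stages: pLDH assay, 72 h at 37 °C, 2 and 20 µM, n=2. Stage IV/V gametocytes (NF54): luciferase reporter (NF54-Pfs16-GFP-Luc, 48 h), ATP bioluminescence (24 h) and PrestoBlue (48 h) at 1 and 5 µM, n=1. P. berghei liver stage (luciferase in HepG2-A16-CD81, 48 h post infection) at 5 µM, n=4. All normalised to DMSO and kill controls as % inhibition.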
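Throughout, for % inhibition of HepG2 viability (CellTiter-Glo): HepG2-A16-CD81 hepatoma cells plated as in the liver-stage assay but without sporozoites, with DMSO wells as negative and 25 µM puromycin as positive control.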

SMILES | % viability of CHO cells (CHO; 2 µM) [%] | % viability of CHO cells (CHO; 20 µM) [%] | % inhibition of HepG2 viability (HepG2-A16-CD81) [%] | % inhibition of gametocyte viability ([1]; 1 µM) [%] | % inhibition of gametocyte viability ([1]; 5 µM) [%] | % inhibition of asexual blood stage proliferation ([2]; 2 µM) [%] | % inhibition of asexual blood stage proliferation ([2]; 20 µM) [%] | % inhibition of gametocyte viability ([3]; 1 µM) [%] | % inhibition of gametocyte viability ([3]; 5 µM) [%] | % inhibition of gametocyte viability ([4]; 1 µM) [%] | % inhibition of gametocyte viability ([4]; 5 µM) [%] | % inhibition of liver stage parasite viability [5] [%]
Cc1ccn2c(C(=O)NCc3ccccc3)c(C)nc2c1 | 276 | 53.7 | -0.843 | 3.75 | 36.6 | 44.3 | 74.9 | < 0 | < 0 | 2.75 | 0.0756 | 20.4
Cc1ccc(NC(=O)c2ccc(CN3CCN(C)CC3)cc2)cc1Nc1nccc(-c2cccnc2)n1 | 87.6 | 50.2 | 6.65 | < 0 | < 0 | 60.6 | 98.3 | < 0 | < 0 | 0.104 | < 0 | 8.45
Cc1ccc(Oc2ccccc2-c2csc(NC3=NCCCN3)n2)c(C)c1 | 104 | 112 | 13 | < 0 | < 0 | 11.5 | 88.7 | < 0 | < 0 | < 0 | < 0 | 57.6
CCCCc1ccc(S(=O)(=O)Nc2cc(C)on2)cc1 | 106 | 124 | 15.2 | 18 | 10.4 | 84.8 | 64.2 | 2.13 | < 0 | < 0 | < 0 | 40.7
CCC(CC)[C@H](NC(C)=O)[C@@H]1[C@H](O)[C@@H](C(=O)O)C[C@H]1NC(=N)N | 88.2 | 59.8 | -1.38 | < 0 | < 0 | 31 | 22.4 | < 0 | < 0 | 0.62 | 2.25 | 24.4
CCCCSc1nc(N)c2[nH]c(=O)c(=O)n(Cc3ccccc3)c2n1 | 114 | 55.2 | 4.02 | 1.71 | 21.9 | 14.9 | 14.6 | < 0 | < 0 | < 0 | < 0 | -9.6
CC(C)N(c1cc(-c2ccccc2)sc1C(=O)O)C(=O)[C@H]1CC[C@H](C)CC1 | 91.8 | 103 | -2.07 | 18.3 | 14.3 | 28.8 | 44.9 | 4.36 | < 0 | 4.34 | < 0 | 20.5
N=C(N)c1ccc(COc2ccc(Cl)cc2)cc1 | 103 | 102 | 2.38 | < 0 | 11.4 | 11.1 | 89.9 | 0.321 | 4.27 | < 0 | < 0 | -17.2
Nc1nc(N)c2c(Sc3ccccc3)cccc2n1 | 107 | 100 | 13.7 | < 0 | 4.25 | 47.8 | 77.9 | < 0 | 2.83 | < 0 | < 0 | 48.9
Cc1nc2ccc(Cl)cc2c(-c2ccccc2)c1CC(=O)O | 121 | 61.2 | 6.38 | < 0 | < 0 | 37.6 | 40.5 | < 0 | < 0 | 7.85 | 13.3 | 24.5
O=C(Nc1ccc(F)cc1)c1nn(-c2ccccc2)c(=O)cc1Cl | 110 | 106 | 2.98 | 30.6 | 81 | 35.1 | 98.7 | 2.79 | 5.32 | 29.4 | 91.6 | 3.89
CC[N+]1(C/C2=C/CCCCCC2)CCC(NC(=O)C2c3cc(Cl)ccc3Oc3ccc(Cl)cc32)CC1 (stereo not drawn) | 100 | 75.9 | 7.74 | < 0 | 41.9 | 21.8 | 101 | < 0 | 44 | 7.3 | 34 | 6.03
O=S(=O)(Nc1ccc(O)cc1)c1cccc2cccnc12 | 91.3 | 104 | 0.07 | < 0 | < 0 | 28.2 | 52.4 | < 0 | < 0 | < 0 | < 0 | -2.62
CC[C@@]1(O)C(=O)OCc2c1cc1n(c2=O)Cc2cc3c(CN(C)C)c(O)ccc3nc2-1 | 88.8 | 67.7 | 35 | 21.5 | 26.1 | 14.3 | 82.3 | 6.83 | < 0 | 1.24 | 5.33 | 60.8
O=C(Nc1ccccc1)N(Cc1cc(Br)ccc1O)c1ccc(F)cc1 | 99.5 | 61.3 | -2.44 | 27.2 | 8.98 | 6.3 | 14.7 | < 0 | < 0 | < 0 | < 0 | 17.9
NCc1ccc(S(N)(=O)=O)cc1 | 83.8 | 129 | 6.22 | 7.26 | 15.6 | 24 | 96.5 | < 0 | < 0 | < 0 | < 0 | 19.8
OB1OCc2cc(Cl)ccc21 | 90.1 | 100 | -4.78 | < 0 | < 0 | 2.76 | -5.4 | < 0 | < 0 | < 0 | < 0 | 23.6

SMILES | % viability of CHO cells (CHO; 2 µM) [%] | % viability of CHO cells (CHO; 20 µM) [%] | % inhibition of HepG2 viability (HepG2-A16-CD81) [%] | % inhibition of gametocyte viability ([1]; 1 µM) [%] | % inhibition of gametocyte viability ([1]; 5 µM) [%] | % inhibition of asexual blood stage proliferation ([2]; 2 µM) [%] | % inhibition of asexual blood stage proliferation ([2]; 20 µM) [%] | % inhibition of gametocyte viability ([3]; 1 µM) [%] | % inhibition of gametocyte viability ([3]; 5 µM) [%] | % inhibition of gametocyte viability ([4]; 1 µM) [%] | % inhibition of gametocyte viability ([4]; 5 µM) [%] | % inhibition of liver stage parasite viability [5] [%]
N#Cc1cc([N+](=O)[O-])ccc1Oc1ccccc1Cl | 104 | 84.9 | -4.08 | 55 | 53.9 | -2.85 | 84.9 | < 0 | < 0 | < 0 | < 0 | 12.4
CCCCc1ccc(-c2nc(C)c(C(=O)OC)s2)cc1 | 113 | 102 | 0.116 | 5.41 | 22.1 | 36.8 | 59.2 | < 0 | < 0 | < 0 | < 0 | -103
COC(=O)Nc1nc2cc(Sc3ccccc3)ccc2[nH]1 | 103 | 101 | 32.9 | < 0 | 11.8 | -7.16 | 5.37 | 3.38 | < 0 | < 0 | < 0 | -25.4
FC(F)(F)Oc1ccc(Nc2ccc3cccc(Cl)c3n2)cc1 | 101 | 86.1 | 0.506 | 16.2 | < 0 | 31 | 98 | 4.02 | < 0 | < 0 | < 0 | 18
CC[C@H]1OC(=O)[C@H](C)[C@@H](O[C@H]2C[C@@](C)(OC)[C@@H](O)[C@H](C)O2)[C@H](C)[C@@H](O[C@@H]2O[C@H](C)C[C@H](N(C)C)[C@H]2O)[C@](C)(O)C[C@@H](C)C(=O)[C@H](C)[C@@H](O)[C@]1(C)O | 90.8 | 55.1 | 3.5 | 21 | 21 | -1.14 | 14.1 | < 0 | < 0 | < 0 | < 0 | 34
CCOC(=O)N1CCN(c2ccc(Cl)cc2)CC1 | 90.5 | 83.4 | -3.4 | 17.5 | < 0 | 6.16 | 24.1 | < 0 | < 0 | < 0 | 8.21 | 29.3
O=C(/C(=C/c1ccc(Cl)cc1Cl)n1ccnc1)c1ccc(Cl)cc1 | 108 | 113 | -2.24 | 38.5 | 85.8 | 56.2 | 75.6 | 40.3 | 86.2 | 80.5 | 99.8 | 26.7
COc1ccc(NC(=O)CC2Sc3ncnn3C2=O)cc1 (stereo not drawn) | 99.9 | -0.591 | 10.8 | < 0 | 2.6 | 29.9 | 26.3 | 0.572 | 16.9 | < 0 | 15.3 | 34.5
O=C1NC(=O)C(Br)=C1Br | 118 | 103 | 5.44 | 13.6 | < 0 | 42.2 | 102 | 0.158 | < 0 | < 0 | 11.4 | 35.8
COc1cc(NC(=O)CN2C(=O)NC(c3ccccc3)(c3ccccc3)C2=O)cc(OC)c1 | 91.4 | 102 | -3.2 | < 0 | 28.9 | -4.55 | 7.51 | < 0 | < 0 | < 0 | 8.59 | 9.85
Nc1nnc(-c2ccc(Cl)cc2)s1 | 84.5 | 88.7 | -0.915 | 5.08 | < 0 | 13.1 | 23.9 | < 0 | < 0 | < 0 | < 0 | 26.2
O=C(CCc1ccc2c(c1)OCO2)NCc1ccc(-c2ccccc2F)cc1 | 87.7 | 94.9 | 8.8 | < 0 | < 0 | -4.07 | -11.2 | 4.23 | < 0 | < 0 | < 0 | 43.9
[N-]=[N+]=N[C@H]1C[C@H](n2ccc(=O)[nH]c2=O)O[C@@H]1CO | 109 | 102 | -1.43 | 6.88 | 16.8 | -15.7 | 43.2 | 3 | < 0 | 11.1 | < 0 | -3.95
C[C@@H]1O[C@@H]1P(=O)(O)O | 107 | 72.6 | -3.69 | < 0 | 36.1 | -0.28 | 11.5 | < 0 | < 0 | < 0 | 4.89 | -6.92
CCOC(=O)/C=C/[C@H](C[C@@H]1CCNC1=O)NC(=O)[C@H](CC)n1cccc(NC(=O)c2cc(C)on2)c1=O | 89 | 79.7 | 0.129 | 12 | 12.7 | 43.3 | 49.5 | < 0 | < 0 | 6.73 | 10.7 | 9.24
CCc1cc(CCCOc2c(C)cc(-c3noc(C(F)(F)F)n3)cc2C)on1 | 92.1 | 110 | -0.702 | < 0 | < 0 | 40.1 | 94.3 | 7.22 | 9.64 | 8.61 | 13.1 | 28.7
CC(C)(C)NC(=O)[C@@H]1C[C@@H]2CCCC[C@@H]2CN1C[C@@H](O)[C@H](Cc1ccccc1)NC(=O)[C@H](CC(N)=O)NC(=O)c1ccc2ccccc2n1 | 89 | 114 | 10.9 | < 0 | 19.6 | 40 | 58.3 | < 0 | < 0 | < 0 | < 0 | 26.6
